In the library only some 9.4% were active in any assay of this set; here they are far more common.
IMPase Li cell: membrane-permeable IMPase blocker, potentiated with lithium. CHO-M1 cells, IP1 TR-FRET (IP-One), carbachol + lithium. Potency, µM (top dose mostly 59.4 µM), for the others: at the top dose activity, negative = IMPase inhibition, most hits filed as inhibitors. AID 1457. 0.35% of 210,000 active;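 further: IP1 builds up when IMPase is blocked and the TR-FRET signal falls; potency means the concentration at half of the fitted maximal effect; plate controls were basal vehicle for no effect and high inhibitor control for full effect; nearly all actives have a fitted effect of over 50% in size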
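Readout is a homogeneous TR-FRET IP1 immunoassay (Ex 320, Em 665 and 620), where raised cytosolic IP1 lowers signal. Cells were CHO-M1 treated 30 min at 37C with test compounds plus a little lithium; AC50 values came from Hill-equation fitting.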
HTT aggregate: inhibitors of mutant huntingtin aggregate formation in PC12 cells; 1.1% of 220,000 active; AID 1688; Potency, µM (highest dose often 46.1 µM), inactives show at the top dose activity change, negative = inhibition, actives largely listed as inhibitors; PC12 HttQ103-GFP aggregates, Acumen cytometry, 40 h; further: potency means the concentration at half of the fitted maximal effect; on the % scale 0 is the no-effect control and ±100 the full control effect; nearly all actives have a fitted effect of over 60% in size
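Read-out: GFP aggregate count by laser scanning cytometer (488 nm excitation, 500-530 nm emission, 1–25 µm objects >6 SD above background). Cells: PC12, inducible HTTex1-Q103-GFP, 100 nM tebufenozide; compounds titrated.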
ALDH1A1 block: ALDH1A1 (human) enzyme inhibition; P00352; Purified ALDH1A1, NADH fluorescence, propionaldehyde substrate; Potency, µM (top dose mostly 75.3 µM), for the others: top-dose activity, negative = inhibition, hits mostly inhibitors; 7.3% of 220,000 active; active means well fitted inhibition curve with a large enough effect, not every such curve was filed as active; inconclusive means small, poorly fitted or top-dose-only effect, or another doubt; inactive means no such curve, though single readings can be large or run the other way;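 further: potency means the concentration at half of the fitted maximal effect; plate controls were no enzyme wells and a reference inhibitor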
Target sequence (P00352 whole entry, looked up): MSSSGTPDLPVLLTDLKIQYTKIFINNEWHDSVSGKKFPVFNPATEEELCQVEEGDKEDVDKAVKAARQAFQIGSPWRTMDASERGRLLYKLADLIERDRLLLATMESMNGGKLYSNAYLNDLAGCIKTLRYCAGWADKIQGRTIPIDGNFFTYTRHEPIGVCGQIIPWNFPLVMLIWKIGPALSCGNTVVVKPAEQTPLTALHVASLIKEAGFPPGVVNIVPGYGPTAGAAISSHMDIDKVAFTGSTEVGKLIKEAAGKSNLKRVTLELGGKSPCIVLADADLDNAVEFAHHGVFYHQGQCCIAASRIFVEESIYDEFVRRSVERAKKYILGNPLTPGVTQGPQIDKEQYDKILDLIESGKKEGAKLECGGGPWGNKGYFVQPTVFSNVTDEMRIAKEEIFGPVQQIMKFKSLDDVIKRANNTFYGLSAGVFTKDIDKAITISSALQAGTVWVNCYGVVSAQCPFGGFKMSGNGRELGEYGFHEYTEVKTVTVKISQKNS
HTT ATP protect: protects HTT-Q103 PC12 cells, measured by ATP; PC12 HTT-Q103 induced, cytoprotection, ATP luminescence, 40 h; Potency, µM (doses to about 56.4 µM), for the others: cytoprotection (ATP increase), actives largely listed as activators; 0.14% of 230,000 active; further: potency means the concentration at half of the fitted maximal effect; % of control where 0% means no effect; nearly all actives have a fitted effect of over 45% in size
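Cells were plated at 1500 per well in phenol red-free DMEM with 5% equine and 5% calf serum. Tebufenozide (100 nM final) and compounds were added, then ATPlite reagent, and luminescence was read.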
HPGD inh: blocks human HPGD enzyme activity | P15428 | purified HPGD, NADH fluorescence kinetic, PGE2 substrate | Potency, µM, for inactives: top-dose activity change, negative = inhibition, usual class: inhibitors | 4.3% of 150,000 active; active means well fitted inhibition curve with a large enough effect, not every such curve was filed as active; inconclusive means small, poorly fitted or top-dose-only effect, or another doubt; inactive means no such curve, though single readings can be large or run the other way; further: potency means the concentration at half of the fitted maximal effect; on the % scale 0 is the no-effect control and ±100 the full control effect
Target sequence (P15428 whole entry, looked up): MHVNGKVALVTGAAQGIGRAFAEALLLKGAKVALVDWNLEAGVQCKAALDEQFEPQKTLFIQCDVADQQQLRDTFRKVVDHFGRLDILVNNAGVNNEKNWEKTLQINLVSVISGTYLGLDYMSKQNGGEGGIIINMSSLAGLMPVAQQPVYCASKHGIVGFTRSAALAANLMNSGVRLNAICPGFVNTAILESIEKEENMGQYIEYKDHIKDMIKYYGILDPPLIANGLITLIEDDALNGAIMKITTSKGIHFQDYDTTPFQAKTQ
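20 nM HPGD preincubated 15 min at room temperature with compound in 50 mM Tris-HCl pH 8, 0.01% Tween 20. Started with 1 mM NAD+ and 30 uM prostaglandin E2; NADH fluorescence (360/450 nm) read 5 times over 30-s intervals, last minus first.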
IMPase inh: membrane-permeable compound that blocks inositol monophosphatase; P97697; CHO-M1 cells, IP1 accumulation, HTRF TR-FRET ratio; inhibition (IP1 accumulation), % at 46.1 µM; 120,000 tested, under 10 active; AID 901; active means well fitted curve in the direction sought with a large enough effect in the signal ratio, not every such curve was filed as active; inconclusive means small, poorly fitted or top-dose-only effect, or a change in a side signal; inactive means no such curve, though single readings can be large or run the other way; the % refers to the signal ratio;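 further: cells stimulated with carbachol in lithium chloride buffer; plate controls were DMSO basal wells for no effect and reference inhibitor wells for full effect; higher means more IMPase inhibition seen as more IP1 and lower FRET ratio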
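Elevated IP1 in lysates lowers TR-FRET signal (665/620 ratio and 620 channel reported). Cells were CHO-M1, given carbachol (50 uM as added) plus 50mM LiCl, pH 7.4, 30 min, 37C; compounds titrated up to 46 uM; AC50 by Hill equation.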
Active calls of the source: *; ? = inconclusive; / = not tested or not shown; [ ] = another dose, or the depositor's remark. Unless noted, the call rests on the fitted dose curve; in most records, active means well fitted curve in the direction sought with a large enough effect; inconclusive means small, poorly fitted or top-dose-only effect, or another doubt; inactive means no such curve, though single readings can be large; an effect the other way counts as inactive or inconclusive.

SMILES | IMPase Li cell | HTT aggregate | ALDH1A1 block | HTT ATP protect | HPGD inh | IMPase inh
COc1ccc(C(=O)/C(C#N)=N/Nc2ccc([N+](=O)[O-])cc2)cc1 | 15% | 1.3µM* | ? | -162% | / | /
CNC(=O)CSc1nnc(C(C)C)n1C | 5% | -8%[9.22 µM] | 1% | -2%[10 µM] | / | /
CCOC(CCn1c(SCC(=O)Nc2cc(C)on2)nc2ccccc2c1=O)OCC | 13% | 24% | -2% | / | / | /
CCOc1ccc(/C=N/NC(=S)NC2CC3C=CC2C3)cc1 (configuration not stated) | / | -6%[9.22 µM] | -3% | 29%[10 µM] | / | /
COc1cccc(C(=O)N2c3ccccc3Sc3ccccc32)c1 | -5% | 1% | 3% | -11%[1.9 µM] | 14µM* | 3
COc1ccc(S(=O)(=O)N2CCN(CCC(=O)Nc3ccccc3F)CC2)cc1 | 35%[38.3 µM] | ? | 1.1µM* | 14% | -11% | 2
CCOC(=O)NC[C@H](Cc1ccc(OCCc2nc(-c3ccccc3)oc2C)cc1)N/C(C)=C\C(=O)c1ccc(C(F)(F)F)cc1 | -1% | / | ? | -34% | ? | /
CCOCCCn1c(=N)c(C(=O)NC2CCCC2)cc2c(=O)n3cccc(C)c3nc21 | / | / | / | / | / | 4
CN1CCN(c2nc(NCc3ccco3)nc(N)c2[N+](=O)[O-])CC1 | / | 2%[9.22 µM] | / | 4%[10 µM] | / | /
O=C(c1ccncc1)c1ccc(N2CCN(C3CC(=O)N(Cc4cccs4)C3=O)CC2)cc1 (configuration not stated) | 19% | ? | ? | 9% | / | /
COc1ccc(N(CC(=O)NCc2ccco2)S(C)(=O)=O)cc1 | -15%[38.3 µM] | 8% | 2% | -23% | -7% | -8
CCOC(=O)C1CCCN(S(=O)(=O)c2cc(OCC(=O)NC3CCCCC3)c(C)cc2Cl)C1 (configuration not stated) | 16%[38.3 µM] | 21%[9.22 µM] | 7.1µM* | -6% | -5% | 11
CCOc1ccc(C(=O)Nc2nnc(NC(=S)Nc3ccccc3)s2)cc1 | 4% | 25% | 7.1µM* | / | / | /
O=C(O)C/C(=C\c1ccco1)C(=O)O | -6% | / | 8%[13.5 µM] | 2%[10 µM] | -10% | /
COc1ccc(C(C#N)c2ccc(Cl)nn2)cc1 (configuration not stated) | 2% | 4% | ? | -16%[10 µM] | / | /
COc1cc(OC)cc(C(=O)NC(=S)Nc2ccc3c4c(cccc24)CC3)c1 | -3% | 5% | 7.9µM* | 13%[10 µM] | -13% | -2
O=C(CSc1nnc(-c2ccc(F)cc2)o1)N1CCCc2ccccc21 | / | / | / | / | / | 1
CC(=O)Oc1cc(C)c(OC(C)=O)c2ccccc12 | / | ? | / | -98% | / | /
COc1ccc(N2C(=O)[C@H]3CCC=C[C@H]3[C@@H]2c2ccccc2Br)cc1 | 10% | / | 7.1µM* | -330% | -20% | /
COc1ccc(C(=O)COC(=O)CCCC(=O)Nc2ccc(C(C)=O)cc2)cc1 | / | / | / | / | / | -3
C/C(N)=C(/C#N)C(=O)CSc1nc2scc(-c3ccc(F)cc3)c2c(=O)n1C | 7% | -13% | 16µM* | -14% | / | /
CC(C)c1onc(C(=O)NCCc2ccccc2)c1[N+](=O)[O-] | 6% | -5% | ? | 12% | / | /
COc1cccc(C(CC(=O)NCc2ccco2)NS(=O)(=O)c2ccc(C)cc2)c1OC (configuration not stated) | 10% | 2% | 20µM* | 10%[10 µM] | -9% | -18
CCC(=O)NC(=S)NNC(=O)COc1ccc(Br)cc1 | -9% | / | 24µM* | / | / | /
COCCN=C1Sc2nc3ccc(C)cc3cc2CN1Cc1ccco1 | 33%[38.3 µM] | ? | 25µM* | -12% | -20% | -5
SMILES | IMPase Li cell | HTT aggregate | ALDH1A1 block | HTT ATP protect | HPGD inh | IMPase inh
CC1=NCCN1S(=O)(=O)c1c(C(C)C)cc(C(C)C)cc1C(C)C | 22% | 10%[9.22 µM] | 2.2µM* | -13%[10 µM] | / | /
CS(=O)(=O)N(CC(=O)NCc1ccco1)c1ccc(OCc2ccccc2)cc1 | 1% | 13% | 19µM* | -25% | / | /
COc1ccc(NC(=S)NC(C)c2ccncc2)cc1OC (configuration not stated) | -2% | 6% | 1% | 18% | / | /
CC12CC3OS(=O)OC3CC3C4C(C(OCc5ccccc5)C31)C42 (configuration not stated) | / | / | 8%[13.5 µM] | 3%[10 µM] | / | /
CCCCCC1=C2CNC(CCC)(C(=O)OC)C=C2C(C)C1=O (configuration not stated) | 13% | / | 28µM* | -49% | -22% | /
CNC(=O)C(=O)NCC1OCCCN1S(=O)(=O)c1cccs1 (configuration not stated) | -1% | -7% | ? | -21%[10 µM] | -2% | /
Cc1ccc(CN2CCN(/N=C/C=C/c3ccccc3[N+](=O)[O-])CC2)cc1 | 30% | ? | 6.3µM* | -5%[10 µM] | / | /
CCOC(=O)c1sc(N2C(=O)c3oc4cc(C)c(C)cc4c(=O)c3C2c2ccc(C)cc2)nc1C (configuration not stated) | / | / | / | / | / | 3
COc1ccc2nc(C)cc(SCC(=O)N/N=C/c3ccc(O)cc3O)c2c1 | 10% | ? | 25µM* | -9%[10 µM] | -21% | /
CSc1ccc(C(=S)N2CCN(C(c3ccccc3)c3ccccc3)CC2)cc1 | 9%[38.3 µM] | 2% | 2.4µM* | 2% | 14µM* | 5
COC(=O)c1c(NC(=O)/C(C#N)=C/c2ccc(OC)cc2)sc2c1CCC2 | / | / | / | / | / | -11
COc1cccc(NC(=O)CCc2nc(-c3ccccc3F)no2)c1 | 16%[38.3 µM] | ? | 0% | -11% | -6% | 9
C=C[C@]1(C)Cc2occ(C)c2C[C@H]1C(=C)C(=O)O | 8% | / | 11µM* | 21% | -5% | /
COc1cccc(C2C3=C(N=C4SCC(=O)N42)c2ccccc2CC3)c1OC (configuration not stated) | 38%[38.3 µM] | -7% | ? | 13% | -18% | 12
O=C1SCC(c2ccc(Cl)cc2Cl)=NN1Cc1nnc(-c2ccccc2)o1 | 10% | ? | -7% | 17%[10 µM] | 32µM* | /
Cc1ccccc1-n1nnnc1SCC(=O)Nc1ccc(S(=O)(=O)N2CCCC2)cc1 | 6% | 10% | 4µM* | -12%[10 µM] | -4% | 1
O=C(NC(=S)Nc1ccc(N2CCOCC2)c(Cl)c1)c1cncc(Br)c1 | 7% | 3% | 7.9µM* | / | 22µM* | /
CCCCN1C(=O)C(O)(CC(=O)c2ccc(C(C)(C)C)cc2)c2ccccc21 (configuration not stated) | / | / | / | / | / | 5
O=C(/C=C\c1ccccc1)c1ccccc1O | / | / | 1%[13.5 µM] | -4%[10 µM] | / | /
COc1cccc(CNc2ncn[nH]2)c1OCc1ccccc1F | 11% | -3% | ? | -19% | / | /
Cc1cc(-c2ccccc2)nc2cc(C(=O)Nc3cc(C(F)(F)F)ccc3Cl)nn12 | / | / | / | / | / | -5
CCCC(NC(=O)CCl)c1ccccc1 (configuration not stated) | / | 7% | 2% | 13%[10 µM] | / | 0

Source: PubChem BioAssay
